FBW7 activator: activators of human E3 ligase FBW7; Q969H0; actives 0.13% (n = 650,000); AID 1259310; AlphaScreen FBW7–phospho-cyclin E peptide binding, activator screen; normalized activity (activation), % at 26.1 µM; in the data active = normalized activity above about 1.9%;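 note: purified mutant Fbw7 with reduced substrate affinity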
TEAD-YAP inh: TEAD-YAP interaction inhibition; HEK-TIYL cells, TEAD-Gal4/YAP UAS-luciferase luminescence; inhibition, % at 9.12 µM; actives 1.4% (n = 640,000); AID 1259422; in the data active = inhibition above about 32%
MITF inh: inhibitors of human MITF; inhibition, % at 2.6 µM; AID 1259374; AlphaScreen MITF homodimerization, bead proximity signal; actives 0.91% (n = 650,000); in the data active = inhibition above about 50%
GPR151 ag: human GPR151 activation. PathHunter beta-arrestin GPR151 cells, luminescence. activation, % at 11.2 µM. actives 1% (n = 650,000). AID 1508602; in the data active = activation above about 4.9%
Target sequence (Q8TDV0 whole entry, looked up): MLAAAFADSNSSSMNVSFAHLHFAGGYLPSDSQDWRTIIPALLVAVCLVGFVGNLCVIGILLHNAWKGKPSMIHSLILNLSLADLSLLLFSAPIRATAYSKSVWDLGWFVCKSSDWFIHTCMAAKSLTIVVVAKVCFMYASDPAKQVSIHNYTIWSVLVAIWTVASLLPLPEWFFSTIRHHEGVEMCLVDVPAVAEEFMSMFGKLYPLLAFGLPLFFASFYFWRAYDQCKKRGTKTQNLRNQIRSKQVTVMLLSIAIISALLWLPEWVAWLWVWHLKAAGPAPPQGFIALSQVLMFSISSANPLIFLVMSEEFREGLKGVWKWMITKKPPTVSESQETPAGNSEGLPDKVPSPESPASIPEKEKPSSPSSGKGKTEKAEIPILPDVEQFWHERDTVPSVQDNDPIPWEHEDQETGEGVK
A number is an active result; - = inactive; ! = not active in a repeat. Hits are enriched below; roughly 3.4% of the tested compounds scored in any of these assays.

SMILES	FBW7 activator	TEAD-YAP inh	MITF inh	GPR151 ag
O=C(CNc1ccc(F)cc1)N/N=C/c1ccc(C(F)(F)F)cc1	-	-	-	-
COc1ccccc1N1C(=O)c2ccc(C(=O)Nc3cc([N+](=O)[O-])ccc3O)cc2C1=O	2.1	-	-	-
COc1cccc(C2=NN3C(C2)c2cccc(OC)c2OC3c2ccc(SC)cc2)c1 (configuration not stated)	-	46.5	-	-
CCC(=O)Nc1cc(C2CC2)nn1-c1nc(-c2ccccc2)cc(=O)[nH]1	2.2	-	-	-
CC(=O)c1ccc(NC2=C(N3CCCCC3)C(=O)c3ccccc3C2=O)cc1	-	-	-	-
COc1cc(Nc2nc(-c3ccc(C(N)=O)cc3)nc3c2ncn3C(C)C)cc(OC)c1OC	-	41	-	-
O=C(Nc1ccc(F)cc1)N1CCN(c2nc(-c3ccc(Cl)cc3)cs2)CC1	-	-	-	-
CC1CCc2c(sc(N)c2C(=O)Nc2cccc3ccccc23)C1 (configuration not stated)	-	-	-	-
Cc1ccccc1-n1[nH]c(C)c(/C=N/NC(=O)C(=O)N/N=C/c2c(C)[nH]n(-c3ccccc3C)c2=O)c1=O	-	-	52	-
CC(=O)N1/C(=C/c2ccc([N+](=O)[O-])cc2)C(=O)c2ccccc21	-	-	-	-
O=C(CCc1ccccc1)Nc1ccc(S(=O)(=O)N2CCC(c3nc4ccccc4[nH]3)CC2)cc1	-	32.0	-	-
CC1CN(Cc2ccccn2)Cc2ccccc2O1 (configuration not stated)	-	-	-	-
CCN(CC)c1ccc2c(c1)OC(N)=C(C#N)C2c1ccccc1 (configuration not stated)	3.4	-	-	-
CCc1ccc(C(=O)Nc2ccc(Br)cn2)cc1	-	38	-	-
Cc1ccc(-c2cc(C(F)(F)F)n3nc(C(=O)Nc4ccc(C#N)cc4)cc3n2)cc1	-	-	-	-
C=CCc1cc(C)ccc1OCC(O)Cn1c(C)nc2ccccc21 (configuration not stated)	-	47	-	-
COc1ccc(CNC(=O)CCCCCn2c(=S)[nH]c3ccc(Br)cc3c2=O)cc1	-	-	-	-
c1cc(Nc2nc3ncnc(Nc4ccc(N5CCOCC5)cc4)c3[nH]2)ccn1	-	43.3	-	-
CCOc1ccc(Nc2nc(-c3c(C)nc4cc(C)ccn34)cs2)cc1	-	67.5	-	-
COc1ccc(C2=NN(C(=O)c3cc(OC)c(OC)c(OC)c3)C(c3ccccc3OC)C2)cc1OC (configuration not stated)	-	35.0	-	-
O=C(Cn1ccc(=NCc2ccccc2)cc1)c1cccc([N+](=O)[O-])c1	-	33	-	-
COc1ccc(-c2csc(Nc3ccc(N)cc3)n2)cc1OC	-	-	-	-
CCCOc1ccc(S(=O)(=O)Nc2ccc3c(c2)N(C(=O)CC)CCC3)cc1	-	58.0	-	-
Cc1ccc2[nH]c3nc(N/N=C/c4ccc(O)c(O)c4)nnc3c2c1	-	-	87.0	-
Cc1cccc(C(=O)Nn2cnc3ccccc3c2=O)c1	-	-	-	-
SMILES	FBW7 activator	TEAD-YAP inh	MITF inh	GPR151 ag
Oc1ccccc1-c1ccc2c(-c3ccc(N4CCNCC4)cc3)[nH]nc2n1	-	61	-	-
COc1cc(Sc2ccccc2[N+](=O)[O-])ccc1N	-	46	-	-
Nc1ccccc1N=Cc1sc2ccccc2c1O	-	-	-	-
OC(CNCCNCC(O)COc1ccccc1)COc1ccccc1 (configuration not stated)	-	-	-	-
Cn1cc(-c2ccnc(NC(=O)Cc3ccc4c(c3)OCO4)c2)cn1	-	34	-	-
CCOC(=O)c1[nH]c2c(c1C)C(=O)CC(c1cccc(OC)c1)C2 (configuration not stated)	-	44	-	-
CCOc1ccc(N(C(C)C(=O)Nc2ccc(Cl)cc2C)S(C)(=O)=O)cc1 (configuration not stated)	-	-	-	-
Cc1cc(NC(=O)C(=O)NCC2CCCCC2)ccc1Br	-	-	-	-
Cc1cc(C)nc(SCc2ccccc2Cl)n1	2.2	-	-	-
CC(C)CN(CC(C)C)S(=O)(=O)c1ccccc1[N+](=O)[O-]	-	-	-	-
O=S(=O)(NCCSc1ccc(Cl)cc1)c1ccccc1	-	-	-	-
Cc1cc(C(=O)N2CCCC(C(=O)Nc3cccc(-c4ccc(F)cc4)c3)C2)n(C)n1 (configuration not stated)	-	45	-	-
Cc1ccccc1-n1nc2c(c1NC(=O)c1ccc3c(c1)OCO3)CSC2	-	-	-	-
CCN1CCN(Cc2ccc3cccnc3c2O)CC1	-	-	94	-
CCOC(=O)N1CCN(C(=O)N2c3ccccc3Sc3ccccc32)CC1	-	56	-	-
Oc1ccc(CCNc2nc(Nc3ccncc3)nc3c2ncn3-c2ccsc2)cc1	-	56	-	-
O=c1c(-c2ccc(O)cc2)coc2cc(O)cc(O)c12	-	44!	-	-
CCN(CC)C(=O)C1CCCN(c2nc(NCCOc3ccccc3)c3ncn(-c4ccsc4)c3n2)C1 (configuration not stated)	-	-	-	-
Cc1ccc(Nc2nc(N/N=C/c3ccccc3O)nc(N3CCOCC3)n2)cc1	-	-	-	-
Fc1ccc(-c2csc(Nc3ccc4c(c3)OCO4)n2)cc1	-	-	-	-
COc1ccc(S(=O)(=O)N(CC(=O)Nc2c(C)n(C)n(-c3ccccc3)c2=O)c2ccc(Cl)cc2)cc1	-	-	-	-
O=C(NC1CCCCCC1)c1cccc2[nH]ncc12	-	84	-	-
Cc1ccc(C(=O)Nc2ccc(OCC(=O)O)cc2)cc1	-	37	-	-
Cc1ccc(/C=N/NC(=O)c2ccncc2)c(O)c1	-	-	57	-
Nc1ncc(-c2cccc(F)c2)nc1NCc1ccncc1	1.9	-	-	-
SMILES	FBW7 activator	TEAD-YAP inh	MITF inh	GPR151 ag
CCN(CC)C(=O)C(=O)N/N=C/c1ccc(Cl)cc1	-	-	-	-
OCC1CCCCN1Cc1cccc(Cl)c1Cl (configuration not stated)	-	-	-	-
OC(CNCC1CCCCC1)COc1ccccc1 (configuration not stated)	-	-	-	-
CCc1ccc(N2CC(C(=O)NCC(C)(C)CNC(=O)C3CC(=O)N(c4ccc(CC)cc4)C3)CC2=O)cc1 (configuration not stated)	4.5	-	-	-
O=C(NC(c1ccccc1)c1ccc2cccnc2c1O)c1ccccc1 (configuration not stated)	-	-	-	-
COCCCNc1c(-c2ccc(Cl)cc2)c(=O)c1=O	-	48.4	-	-
CCOc1ccc(N(C)S(=O)(=O)c2ccc3[nH]cc(C(=O)NCCCOC)c(=O)c3c2)cc1	-	-	-	-
CCOC(=O)c1c(C)[nH]c(C2=NNC(=NC3CC3)SC2)c1C	-	78	-	-
COc1ccc(-c2cc(O)c3c(C)oc(C)c3c(=O)c2)cc1	-	-	-	-
Cc1nc(C)n(-c2ccc(Nc3cc(-n4cc(C)c(Nc5ccccc5)n4)ccn3)cc2)n1	1.9	-	-	-
O=C(c1cc(-c2ccc(O)cc2)on1)N1CCCCCC1	-	50	-	-
Cn1c(=O)c([N+](=O)[O-])c(Nc2cccc(C(F)(F)F)c2)c2ccccc21	-	-	-	-
O=C(CNC1CCCCC1)Nc1c2c(nc3c1CCC3)CCC2	-	-	-	-
CCC(C(=O)NCc1cccs1)n1nc(C)n2c(cc3occc32)c1=O (configuration not stated)	-	-	-	-
COC(=O)c1[nH]c2c(c1C)C(=O)CC(c1cc(OC)ccc1OC)C2 (configuration not stated)	-	46	-	-
CN(C)S(=O)(=O)c1cccc(NC(=S)Nc2ccccc2C#N)c1	-	87	-	-
O=C(O)c1ccc2c(c1)C1C=CCC1C(c1cccc([N+](=O)[O-])c1)N2 (configuration not stated)	-	-	82.5	-
